These results are taken from PubChem BioAssay (Tox21).

Unmarked numbers belong to inactive results. Records with an inconclusive call do not appear. The source made the active and inactive calls. Unless noted, calls come from the whole dose curve.

Assay [1] is described as follows: Nuclear factor erythroid 2-related factor 2/antioxidant responsive element (Nrf2/ARE) small molecule agonists: qHTS cell viability counter screen in human keratinocytes (AID 1919968; active = well fitted curve in the direction sought with a large enough effect in the repeat runs; an effect the other way counts as inactive or inconclusive; note: nearly all actives have a fitted effect of over 55% in size; note: potency is the fitted concentration of half-maximal effect). The essentials: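 Measured as CellTiter-Fluor fluorescence, this readout tracks cytotoxicity in the same wells as the ARE-luciferase screen. HaCaT reporter cells (1,500/well) received compounds after a 5 h pre-incubation and were exposed for 23 h.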
On the technique in general: In qHTS, concentration-response curves come from the screen itself.

Assay [2] in a line: Nuclear factor erythroid 2-related factor 2/antioxidant responsive element (Nrf2/ARE) small molecule agonists: luciferase reporter gene qHTS assay in human keratinocytes (AID 1919969; note: nearly all actives have a fitted effect of over 35% in size). (A reporter such as luciferase makes a cellular process visible.)
The target in assay [3] is KiSS-1 receptor (Homo sapiens) (UniProt Q969F8). The experiment in a line: Human kisspeptin (KISS1R) small molecule agonists, calcium flux assay in KISS1R-HEK293 cells (AID 1920064; active = well fitted curve in the direction sought with a large enough effect in the repeat runs; an effect the other way counts as inactive or inconclusive). Put shortly:
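Measures KISS1R agonism through calcium-sensitive dye fluorescence in stably transfected HEK293 cells, read for 3 min after pin-tool compound delivery; 15-point titrations in triplicate.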
In general terms: A change in cytosolic calcium serves as a functional read-out for many receptors and channels.

Assay [4] in a line: p53 small molecule agonists, cell-based qHTS assay with human liver microsomes (AID 1963577).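 Note: p53 response element beta-lactamase reporter cells with liver microsomes plus NADPH.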 Put shortly: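 16 h, 37 C exposure of p53RE-bla cells to compounds with human liver microsomes and NADPH (0.5 mg/mL final each); detection via LiveBLAzer mixture, 2 h dark at room temperature.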
Assay [5] in a line: p53 small molecule agonists, cell-based qHTS assay with rat liver microsomes (AID 1963578). The essentials:
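With rat liver microsomes and NADPH present (0.5 mg/mL final each), p53RE-bla cells are treated with compound for 16 h at 37 C. LiveBLAzer detection mixture is then applied for 2 h at room temperature in the dark.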

Assay [6] is described as follows: p53 small molecule agonists, cell-based qHTS assay with rat liver microsomes: qHTS cell viability counter screen (AID 1963580). Note: nearly all actives have a fitted effect of over 45% in size. The essentials: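 p53RE-bla HCT-116 cells were exposed 16 h at 37 C to compounds with rat liver microsomes (0.5 mg/mL) and NADPH (0.5 mg/mL). Viability was measured in the same wells as ATP content by CellTiter-Glo luminescence.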
A short description of assay [7]: p53 small molecule agonists, cell-based qHTS assay: qHTS cell viability counter screen (AID 1963581). Note: nearly all actives have a fitted effect of over 45% in size. Note: potency is the fitted concentration of half-maximal effect. Put shortly:
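In the same plates used for the p53 bla reporter, HCT-116 cells given compounds for 16 h at 37 C received CellTiter-Glo; luminescence was recorded 30 min later at room temperature.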

Assay [8] in a line: p53 small molecule agonists, cell-based qHTS assay (AID 1963582; active = well fitted activation curve with a large enough effect in the signal ratio in the repeat runs, not every such curve was filed as active; the % refers to the signal ratio). The essentials:
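Compounds are pin-transferred in DMSO onto p53RE-bla cells and incubated 16 h at 37 C. The B/G FRET beta-lactamase substrate is then applied for 2 h at RT and fluorescence recorded.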

Assay [9] deals with 5-hydroxytryptamine receptor 2A (Homo sapiens) (UniProt P28223). The experiment in a line: 5-hydroxytryptamine receptor 2A (HTR2A) small molecule antagonists, cell-based qHTS assay (AID 1963586). Note: nearly all actives have a fitted effect of over 45% in size. Put shortly: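 Antagonist-mode intracellular calcium assay: DOI (4 nM) added after 5 min compound pre-incubation at room temperature to dye-loaded HTR2A-CHO cells. Fluorescence followed for 3 min, sampled every second.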

Assay [10] has the same target. The assay is described as follows: 5-hydroxytryptamine receptor 2A (HTR2A) small molecule agonists, cell-based qHTS assay (AID 1963587). Note: nearly all actives have a fitted effect of over 30% in size. The essentials:
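CHO cells stably expressing human HTR2A, plated 18 h, loaded with calcium dye 1 h at 37 C. Agonist mode: compounds added and intracellular calcium fluorescence recorded kinetically for 2 min at 1 sec intervals.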

Assay [11] addresses Muscarinic acetylcholine receptor M1 (Homo sapiens) (UniProt P11229). The assay is described as follows: Cholinergic receptor muscarinic 1 (CHRM1) small molecule antagonists, cell-based qHTS assay (AID 1963588). Note: nearly all actives have a fitted effect of over 40% in size. Put shortly:
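CHRM1-CHO calcium-flux assay, antagonist mode. Cells were seeded 18 h, dye-loaded 1 h at 37 C and given compound for 5 min at RT, then acetylcholine was added at 50nM. FDSS fluorescence was read 3 min; 15 concentrations, three runs.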

Assay [12] has the same target. The assay is described as follows: Cholinergic receptor muscarinic 1 (CHRM1) small molecule agonists, cell-based qHTS assay (AID 1963589). Note: nearly all actives have a fitted effect of over 35% in size. The essentials:
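Each compound was tested at 15 concentrations across three independent runs on dye-loaded CHO cells stably expressing human CHRM1, reading intracellular calcium fluorescence kinetically at 1 sec intervals.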

Assay [13] is described as follows: cAMP Responsive Elements (CRE) small molecule agonists, cell-based qHTS assay (AID 1963590). The essentials:
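Cell line: CRE-bla HEK 293T; medium DMEM/10% dialyzed FBS/0.1 mM NEAA/1 mM pyruvate/25 mM HEPES; 3 h compound exposure; beta-lactamase FRET readout after 2 h substrate loading at RT.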

A short description of assay [14]: cAMP Responsive Elements (CRE) small molecule antagonists, cell-based qHTS assay (AID 1963591; active = well fitted inhibition curve with a large enough effect in the signal ratio in the repeat runs, not every such curve was filed as active; the % refers to the signal ratio). Put shortly: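 Inhibition of NKH477-driven (0.25 uM final) CRE-beta-lactamase signal in HEK293T cells, 3 h compound exposure at 37 °C, detected by FRET substrate fluorescence.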
The target in assay [15] is Beta-2 adrenergic receptor (Homo sapiens) (UniProt P07550). The assay is described as follows: Adrenergic beta2 receptor (ADRB2) small molecule antagonists, cell-based qHTS assay (AID 1963592). Note: series mostly up to about 92 µM; nearly all actives have a fitted effect of over 50% in size. Put shortly:
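Cells (CHO, stable ADRB2 overexpression) incubated 18-20hr at 37C; compounds added from DMSO; agonist mix (1nM isoproterenol, 100uM IBMX, 25uM Ro-20-1724) added; 0.5hr RT; d2-cAMP and anti-cAMP-cryptate added; 1hr RT; 665/615 nm read.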

The target in assay [16] is D(2) dopamine receptor (Homo sapiens) (UniProt P14416). The experiment in a line: Dopamine D2 receptor (DRD2) small molecule agonists, cell-based qHTS assay (AID 1963594). Note: nearly all actives have a fitted effect of over 35% in size. Put shortly:
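HEK293 cells stably expressing human DRD2, pre-treated with PDE inhibitor Ro20-1724 (0.1 mM final) and compound 10 min at room temperature, then stimulated with NKH477 (200nM […]) for 30 min. cAMP read by HTRF (665/620 nm).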

Assay [17] has the same target. The experiment in a line: Dopamine D2 receptor (DRD2) small molecule antagonists, cell-based qHTS assay (AID 1963595; active = well fitted inhibition curve with a large enough effect in the signal ratio in the repeat runs, with a control signal flat; the % refers to the signal ratio). Put shortly:
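Antagonist mode in DRD2-HEK293 cells: after compound addition with 0.1 mM Ro20-1724, cells received quinpirole (12 nM) and NKH477 (200 nM) for 30 min at room temperature; HTRF cAMP read after 1 h detection.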

A short description of assay [18]: G protein-coupled receptor (GPCR) small molecule agonists, calcium flux assay: HEK293 wild type cell line counter screen (AID 1920065). Put shortly:
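Readout: fluorescence at 480 nm excitation/540 nm emission, sampled at 1 s intervals for 3 min. Cells had been cultured 18 h, then dye-loaded 1 h at 37 C before compound or ATP addition.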

A short description of assay [19]: p53 small molecule agonists, cell-based qHTS assay with human liver microsomes: qHTS cell viability counter screen (AID 1963579). Note: nearly all actives have a fitted effect of over 45% in size. The essentials:
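In this multiplexed counter screen, the reporter plates were subsequently treated with CellTiter-Glo so that cell viability, reflected by luminescence, could be recorded for p53RE-bla cells dosed 16 h with compounds under microsomal activation (HLM and NADPH).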

Assay [20] concerns the target Gonadotropin-releasing hormone receptor (Homo sapiens) (UniProt P30968). The assay is described as follows: Human gonadotropin-releasing hormone receptor (GnRHR) small molecule agonists, calcium flux assay in GnRHR-HEK293 cells (AID 1920063). Note: nearly all actives have a fitted effect of over 35% in size. The essentials: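 Fluorescence kinetics (480 nm excitation, 540 nm emission; 3 min, 1 s steps) report calcium mobilisation in human GnRHR-HEK293 cells in agonist mode. Dye incubation: 1 h, 37 C.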
% is set by controls: 0 for no effect and ±100 for the full control effect.

Chain of Beta-2 adrenergic receptor (Homo sapiens) (P07550 whole entry, looked up): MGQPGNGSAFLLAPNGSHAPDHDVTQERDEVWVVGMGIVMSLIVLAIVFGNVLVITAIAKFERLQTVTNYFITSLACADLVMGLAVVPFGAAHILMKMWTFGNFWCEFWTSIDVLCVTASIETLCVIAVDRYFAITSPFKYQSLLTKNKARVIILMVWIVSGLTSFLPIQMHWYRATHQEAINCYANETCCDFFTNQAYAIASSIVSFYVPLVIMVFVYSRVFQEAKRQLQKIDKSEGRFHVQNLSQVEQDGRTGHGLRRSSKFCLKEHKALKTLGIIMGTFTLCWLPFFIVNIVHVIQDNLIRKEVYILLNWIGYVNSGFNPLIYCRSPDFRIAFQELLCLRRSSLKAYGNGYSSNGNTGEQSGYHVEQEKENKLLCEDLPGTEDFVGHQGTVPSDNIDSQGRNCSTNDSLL
Chain of Muscarinic acetylcholine receptor M1 (Homo sapiens) (P11229 whole entry, looked up): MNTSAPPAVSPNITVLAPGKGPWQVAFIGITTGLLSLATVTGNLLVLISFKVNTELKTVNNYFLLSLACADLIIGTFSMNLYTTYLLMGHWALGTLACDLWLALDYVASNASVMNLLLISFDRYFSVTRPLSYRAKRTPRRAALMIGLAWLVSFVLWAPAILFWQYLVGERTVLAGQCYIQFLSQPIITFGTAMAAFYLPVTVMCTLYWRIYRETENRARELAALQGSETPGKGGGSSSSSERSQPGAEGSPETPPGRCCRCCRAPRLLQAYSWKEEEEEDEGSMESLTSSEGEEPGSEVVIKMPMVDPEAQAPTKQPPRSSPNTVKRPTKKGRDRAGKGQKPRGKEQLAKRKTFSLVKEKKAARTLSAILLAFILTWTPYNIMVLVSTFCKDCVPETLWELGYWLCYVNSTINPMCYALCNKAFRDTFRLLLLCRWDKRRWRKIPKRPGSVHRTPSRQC
Chain of D(2) dopamine receptor (Homo sapiens) (P14416 whole entry, looked up): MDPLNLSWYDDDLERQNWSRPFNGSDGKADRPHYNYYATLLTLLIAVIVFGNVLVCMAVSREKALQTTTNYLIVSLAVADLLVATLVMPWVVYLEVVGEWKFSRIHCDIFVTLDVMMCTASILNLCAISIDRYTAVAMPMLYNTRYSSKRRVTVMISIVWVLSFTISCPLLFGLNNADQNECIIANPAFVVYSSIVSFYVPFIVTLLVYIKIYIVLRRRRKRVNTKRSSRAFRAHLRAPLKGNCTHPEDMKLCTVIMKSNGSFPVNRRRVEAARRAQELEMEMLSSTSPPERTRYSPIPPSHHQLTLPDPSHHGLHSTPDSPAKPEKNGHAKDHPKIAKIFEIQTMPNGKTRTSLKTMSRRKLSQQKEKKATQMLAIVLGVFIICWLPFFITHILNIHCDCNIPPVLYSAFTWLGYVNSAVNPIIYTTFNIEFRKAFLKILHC
Chain of KiSS-1 receptor (Homo sapiens) (Q969F8 whole entry, looked up): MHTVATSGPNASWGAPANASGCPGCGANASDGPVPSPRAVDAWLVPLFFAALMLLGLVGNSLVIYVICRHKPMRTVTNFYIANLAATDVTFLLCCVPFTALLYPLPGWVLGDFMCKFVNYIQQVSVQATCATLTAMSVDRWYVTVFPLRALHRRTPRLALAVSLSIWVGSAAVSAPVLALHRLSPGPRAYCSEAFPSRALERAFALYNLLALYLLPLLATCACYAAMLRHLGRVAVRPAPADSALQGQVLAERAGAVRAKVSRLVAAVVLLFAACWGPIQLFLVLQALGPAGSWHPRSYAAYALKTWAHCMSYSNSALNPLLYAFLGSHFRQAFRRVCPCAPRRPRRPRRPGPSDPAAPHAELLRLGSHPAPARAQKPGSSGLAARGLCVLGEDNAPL
Chain of 5-hydroxytryptamine receptor 2A (Homo sapiens) (P28223 whole entry, looked up): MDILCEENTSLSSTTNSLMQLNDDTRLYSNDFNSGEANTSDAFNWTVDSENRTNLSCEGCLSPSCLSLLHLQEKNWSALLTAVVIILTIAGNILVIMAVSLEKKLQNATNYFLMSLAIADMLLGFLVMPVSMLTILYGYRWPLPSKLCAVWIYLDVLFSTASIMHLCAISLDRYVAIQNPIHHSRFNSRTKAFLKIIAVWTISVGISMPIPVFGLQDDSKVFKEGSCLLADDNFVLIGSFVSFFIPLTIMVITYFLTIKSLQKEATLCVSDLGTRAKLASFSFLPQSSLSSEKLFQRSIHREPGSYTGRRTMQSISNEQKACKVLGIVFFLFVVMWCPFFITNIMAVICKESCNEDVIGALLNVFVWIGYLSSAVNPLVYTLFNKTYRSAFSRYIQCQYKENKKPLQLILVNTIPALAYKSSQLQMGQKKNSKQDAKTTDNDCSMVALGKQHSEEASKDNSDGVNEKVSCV
Chain of Gonadotropin-releasing hormone receptor (Homo sapiens) (P30968 whole entry, looked up): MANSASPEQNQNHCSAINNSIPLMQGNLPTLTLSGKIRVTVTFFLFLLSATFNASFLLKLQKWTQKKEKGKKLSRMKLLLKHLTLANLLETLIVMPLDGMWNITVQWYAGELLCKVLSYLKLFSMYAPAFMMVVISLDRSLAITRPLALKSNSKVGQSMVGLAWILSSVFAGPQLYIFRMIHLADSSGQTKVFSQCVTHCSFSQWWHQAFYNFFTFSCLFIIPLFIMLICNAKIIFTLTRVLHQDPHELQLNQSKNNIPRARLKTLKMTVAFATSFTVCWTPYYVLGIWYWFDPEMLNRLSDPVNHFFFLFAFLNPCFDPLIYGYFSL

As for `S=C(SSSSSSC(=S)N1CCCCC1)N1CCCCC1`, in [1], the Potency was 0.134 µM (active). Also, the activity, positive = activation in assay [2] was -39.1% [at 19 µM]. Further, the activation in assay [3] is 1.75% [at 15.8 µM]; in assay [4], -17.2% [at 13.5 µM]; in assay [5] it was -7.65% [at 13.6 µM]; in assay [8], -6.37% [at 13.5 µM]; in assay [10], 13.8% [at 15.9 µM]; in [12], 2.41% [at 15.8 µM]. In addition, the activation in [13] was -0.287% [at 19 µM]; in assay [16], -0.326% [at 19 µM]. Besides, the values for the activity change, negative = cytotoxicity in assay [6] and in [7] were -21.4% [at 13.5 µM] and 9.63% [at 13.5 µM], respectively. Further, the activity, negative = inhibition was -4.42% [at 12.7 µM] in assay [9] and -12.9% [at 12.6 µM] in assay [11]. For the same molecule, the activity change, negative = inhibition was -25.4% [at 18.9 µM] in [14], 8.1% [at 19 µM] in [15] and 1.15% [at 18.9 µM] in [17].

As for `Cc1cc(N)c2cc(NC(=O)Nc3ccc4nc(C)cc(N)c4c3)ccc2n1`, the Potency result in assay [1], in assay [2], in assay [5], in assay [19], in assay [6] and in [7] was “inactive” throughout. Also, the Potency entry in assay [8], in assay [9], in assay [10], in [11], in [12] and in [14] was “inactive” throughout. The Potency entry in assay [16] was “inactive”. The result in assay [3] and in assay [18] was inactive.

Regarding `CCCOC(=O)c1ccc(N)cc1`, the Potency entry in assay [1], in [2], in [5], in assay [6], in [7] and in [8] was “inactive” each time. The Potency result in assay [9], in assay [10], in assay [11], in assay [12], in assay [13] and in assay [14] was “inactive” each time. Also, the Potency entry in assay [15], in assay [16] and in assay [17] was “inactive” in each case. For the same molecule, the result in assay [3] and in assay [18] was inactive.

On to `CCC1(C)C(=O)N(Cl)C(=O)N1Cl` (stereo not drawn), for which the Potency entry in [1], in assay [2], in assay [4], in assay [5], in assay [6] and in [7] was “inactive” throughout. For the same molecule, the Potency entry in assay [8], in [9], in assay [10], in [11], in assay [12] and in [13] was “inactive” each time. Also, the Potency entry in [14], in assay [15], in assay [16] and in assay [17] was “inactive” throughout. Moreover, the outcome in assay [3] and in assay [18] was inactive.

Take `CCCN(CCC)c1c([N+](=O)[O-])cc(C(F)(F)F)c(N)c1[N+](=O)[O-]`: the values for the Potency in assay [1] and in [7] were 24.3 µM (active) and 18.2 µM (active), respectively. Moreover, the Potency result in assay [2], in assay [5], in assay [19], in assay [10], in assay [12] and in [15] was “inactive” each time. The Potency entry in assay [16] is “inactive”. Further, the outcome in assay [18] was inactive.

Regarding `C=C(C)c1cccc(C(C)(C)N=C=O)c1`, the Potency result in assay [1], in [20], in [4], in assay [5], in assay [19] and in assay [6] was “inactive” each time. In addition, the Potency entry in assay [7], in assay [8], in assay [9], in [10], in [11] and in assay [12] was “inactive” each time. The Potency result in assay [13], in assay [14] and in assay [17] was “inactive” in each case. Also, the result in assay [3] and in [18] was inactive.

Regarding `CCOC(=O)CCc1ccccc1`, the Potency result in assay [1], in assay [20], in assay [4], in assay [5], in assay [19] and in [6] was “inactive” throughout. Moreover, the Potency result in [7], in assay [8], in [9], in [10], in [11] and in assay [12] was “inactive” each time. Moreover, the Potency result in assay [13], in assay [14], in [15], in [16] and in assay [17] was “inactive” in each case. The outcome in assay [3] and in [18] was inactive.
